Results filed as inconclusive are left out. The source made the active and inactive calls. The calls were made as follows, unless noted: active = hit-call score of the fitted dose curve at least 0.9, where 1 is the maximum; inactive = score below 0.9.
Assays:
[1] = CCTE_Harrill_HTTr_Viability_MCF7: CCTE's 6-hour Cell Viability Assessment for the High-Throughput Transcriptomics (HTTr) Platform, in MCF-7 cells cultured in DMEM + 10% fetal bovine serum, Harrill Lab (AID 2284010)
Summary of the method: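 Viability measured through PI dye exclusion by high-content imaging at 6 h post-dosing.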

[2] = CCTE_Harrill_HTTr_Apoptosis_MCF7: CCTE's 6-hour Apoptosis Assessment for the High-Throughput Transcriptomics (HTTr) Platform, in MCF-7 cells cultured in DMEM + 10% fetal bovine serum, Harrill Lab (AID 2284011)
Summary of the method: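 Read-out: CellEvent Caspase 3/7 Green signal by high content imaging, gain-of-signal indicating apoptosis. MCF-7 cells, DMEM + 10% FBS, eight-point dilution series, 6 h exposure. Curves fitted bidirectionally relative to DMSO negative control.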

[3] = CCTE_Harrill_HTTr_CellCount_MCF7: CCTE's Cell Proliferation Assessment for the High-Throughput Transcriptomics (HTTr) Platform, Harrill Lab (AID 2284012; active = hit-call score of the fitted dose curve at least 0.9, where 1 is the maximum;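 also: count of Hoechst-stained nuclei per well by high-content imaging in MCF-7 cells; cells exposed to compound for six hours; intended direction is loss of nuclei count meaning fewer cells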)
Summary of the method: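 Nuclei counting (Hoechst, high content imaging) in MCF-7 after a 6 h treatment at eight concentrations. Activity fitted bidirectionally, DMSO as negative control.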

CC(=O)[C@H]1[C@H](C#N)C[C@H]2[C@@H]3CC=C4C[C@@H](O)CC[C@]4(C)[C@H]3CC[C@@]21C
outcome [1]: inactive
outcome [2]: inactive
outcome [3]: inactive

C=C1C2CCC(C2)C1(C)C (stereo unspecified)
outcome [1]: inactive
outcome [2]: inactive
outcome [3]: inactive

O=C(O)CCCC[C@@H]1SC[C@@H]2NC(=O)N[C@@H]21
outcome [1]: inactive
outcome [2]: inactive
outcome [3]: inactive

c1ccc(-c2ccccn2)nc1
outcome [1]: inactive
outcome [2]: inactive
outcome [3]: inactive

C=C(C)[C@H]1CC=C(C)CC1
outcome [1]: inactive
outcome [2]: inactive
outcome [3]: inactive

c1c[nH]cn1
outcome [1]: inactive
outcome [2]: inactive
outcome [3]: inactive

CCCCCCCCCCCCCCCC[n+]1ccccc1
AC50 [1]: 77.1 µM (active)
AC50 [2]: 61.4 µM (active)
outcome [3]: inactive

CC1(C)O[C@@H]2C[C@H]3[C@@H]4C[C@H](F)C5=CC(=O)CC[C@]5(C)[C@H]4[C@@H](O)C[C@]3(C)[C@]2(C(=O)CO)O1
outcome [1]: inactive
outcome [2]: inactive
outcome [3]: inactive

NC(=O)N=NC(N)=O
outcome [1]: inactive
outcome [2]: inactive
outcome [3]: inactive

C[C@]12C=CC(=O)C=C1CC[C@@H]1[C@@H]2[C@@H](O)C[C@@]2(C)[C@H]1CC[C@]2(O)C(=O)CO
outcome [1]: inactive
outcome [2]: inactive
outcome [3]: inactive

CCCCC(CC)COC(=O)c1ccccc1 (stereo unspecified)
outcome [1]: inactive
outcome [2]: inactive
outcome [3]: inactive

C1=Cc2ccccc2C1
outcome [1]: inactive
outcome [2]: inactive
outcome [3]: inactive

Reference: PubChem BioAssay (EPA / NIEHS)
